Inconclusive results are not listed. Activity calls are given as the source filed them. Unless noted, calls come from the whole dose curve; as a rule, active = well fitted curve in the direction sought with a large enough effect in the repeat runs; inconclusive = weak or mixed curves; inactive = no such curve, though single readings can be large; an effect the other way counts as inactive or inconclusive.
How the values were obtained:
[1] = biological target: Aryl hydrocarbon receptor (Homo sapiens) (UniProt P35869); assay: qHTS assay to identify small molecule that activate the aryl hydrocarbon receptor (AhR) signaling pathway (AID 743085); note: nearly all actives have a fitted effect of over 15% in size; note: potency is the fitted concentration of half-maximal effect;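 for activation: HG2L7.5c1 human HepG2 liver cells with stably integrated DRE-driven firefly reporter; series mostly up to about 70 µM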
Chain of Aryl hydrocarbon receptor (Homo sapiens) (P35869 whole entry, looked up): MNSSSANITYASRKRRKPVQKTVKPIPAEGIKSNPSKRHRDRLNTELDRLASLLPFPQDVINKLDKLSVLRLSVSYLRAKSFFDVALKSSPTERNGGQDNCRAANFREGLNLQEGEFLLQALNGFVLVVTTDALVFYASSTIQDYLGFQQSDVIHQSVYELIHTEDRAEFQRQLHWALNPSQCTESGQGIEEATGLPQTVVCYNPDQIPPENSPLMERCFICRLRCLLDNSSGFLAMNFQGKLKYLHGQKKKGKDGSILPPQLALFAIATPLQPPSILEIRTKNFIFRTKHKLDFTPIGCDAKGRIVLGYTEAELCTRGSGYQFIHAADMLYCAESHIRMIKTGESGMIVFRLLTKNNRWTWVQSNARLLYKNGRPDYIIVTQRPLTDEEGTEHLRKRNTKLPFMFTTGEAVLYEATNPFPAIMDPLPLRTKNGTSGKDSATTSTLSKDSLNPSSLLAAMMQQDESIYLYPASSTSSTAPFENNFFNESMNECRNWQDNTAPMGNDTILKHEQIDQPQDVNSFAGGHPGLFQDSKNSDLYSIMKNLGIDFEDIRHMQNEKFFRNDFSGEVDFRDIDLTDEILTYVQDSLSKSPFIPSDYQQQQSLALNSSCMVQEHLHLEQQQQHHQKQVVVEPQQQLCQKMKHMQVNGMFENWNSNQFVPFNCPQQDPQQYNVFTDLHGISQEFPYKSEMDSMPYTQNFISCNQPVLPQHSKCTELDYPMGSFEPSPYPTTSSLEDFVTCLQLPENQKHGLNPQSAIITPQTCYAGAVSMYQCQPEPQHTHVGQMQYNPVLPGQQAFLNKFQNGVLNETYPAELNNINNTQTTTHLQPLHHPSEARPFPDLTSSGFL
In short: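 Steps: seed HepG2-AhR-luc cells; allow 5 h at 37C; pin-transfer test compound or vehicle; incubate 24 h at 37C; add viability dye (30 min, 37C) and read fluorescence; add luciferase substrate (30 min, RT) and read luminescence.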

[2] = qHTS assay to identify small molecule that activate the aryl hydrocarbon receptor (AhR) signaling pathway - cell viability counter screen (AID 743086); note: nearly all actives have a fitted effect of over 45% in size; note: potency is the fitted concentration of half-maximal effect
In short: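 HepG2-AhR-luc (HG2L7.5c1) cells, 4000/well, treated 24 h at 37 C with compound; viability measured as CellTiter-Fluor fluorescence after 30 min in the same wells as the luciferase read.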

[3] = biological target: Peroxisome proliferator-activated receptor gamma (Homo sapiens) (UniProt P37231); assay: qHTS assay to identify small molecule agonists of the peroxisome proliferator-activated receptor gamma (PPARg) signaling pathway (AID 743094; active = well fitted activation curve with a large enough effect in the signal ratio in the repeat runs, not every such curve was filed as active; the % refers to the signal ratio)
Chain of Peroxisome proliferator-activated receptor gamma (Homo sapiens) (P37231 whole entry, looked up): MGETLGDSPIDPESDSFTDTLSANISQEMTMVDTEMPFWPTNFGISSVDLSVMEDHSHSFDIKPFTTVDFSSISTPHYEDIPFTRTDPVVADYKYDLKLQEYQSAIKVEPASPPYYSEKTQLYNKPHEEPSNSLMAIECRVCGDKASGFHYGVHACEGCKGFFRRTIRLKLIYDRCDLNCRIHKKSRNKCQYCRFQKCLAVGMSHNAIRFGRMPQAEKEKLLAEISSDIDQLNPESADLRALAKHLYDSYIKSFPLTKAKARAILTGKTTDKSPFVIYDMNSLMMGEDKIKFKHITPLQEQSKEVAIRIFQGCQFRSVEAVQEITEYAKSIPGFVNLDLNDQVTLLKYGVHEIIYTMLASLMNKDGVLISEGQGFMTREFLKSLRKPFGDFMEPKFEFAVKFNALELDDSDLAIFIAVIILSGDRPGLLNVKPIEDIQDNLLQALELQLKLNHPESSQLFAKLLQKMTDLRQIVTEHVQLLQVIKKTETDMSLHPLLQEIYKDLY
In short: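 Stably transfected HEK293H cells (GeneBLAzer PPARg UAS-bla) were incubated with test substances for 17 h at 37C after a 5 h pre-incubation; beta-lactamase activity was then detected by FRET substrate fluorescence.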

[4] = biological target: Peroxisome proliferator-activated receptor gamma (Homo sapiens) (UniProt P37231); assay: qHTS assay to identify small molecule antagonists of the peroxisome proliferator-activated receptor gamma (PPARg) signaling pathway (AID 743191; calls by dose curve; note: series mostly up to about 63 µM; nearly all actives have a fitted effect of over 30% in size)
In short: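 GeneBLAzer PPARg UAS-bla HEK293H cells, 5 h post-plating, exposed to compounds 17 h at 37C. LiveBLAzer B/G FRET substrate added for 1 h at room temperature; beta-lactamase reporter read by fluorescence intensity.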

[5] = qHTS assay to identify small molecule antagonists of the peroxisome proliferator-activated receptor gamma (PPARg) signaling pathway - cell viability counter screen (AID 743194); note: nearly all actives have a fitted effect of over 55% in size; note: potency is the fitted concentration of half-maximal effect
In short: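 Cytotoxicity counter screen in PPARg-bla HEK293H cells, same wells as reporter assay. Compounds plus 50 nM rosiglitazone (final) for 17 h at 37 C, then viability read by CellTiter-Glo luminescence.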

[6] = qHTS assay for small molecule agonists of the antioxidant response element (ARE) signaling pathway (AID 743202; active = well fitted activation curve with a large enough effect in the signal ratio in the repeat runs, not every such curve was filed as active; the % refers to the signal ratio; note: potency is the fitted concentration of half-maximal effect)
In short: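 Agonist mode reporter screen: HepG2 cells with ARE-controlled beta-lactamase are incubated with test compounds for 16 h at 37 C, and beta-lactamase activity is measured as fluorescence of cleaved B/G FRET substrate.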

[7] = qHTS assay for small molecule agonists of the antioxidant response element (ARE) signaling pathway - cell viability counter screen (AID 743203; calls by dose curve; note: nearly all actives have a fitted effect of over 55% in size; note: potency is the fitted concentration of half-maximal effect)
In short: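 Cells (ARE-bla HepG2, 2,000/well) receive DMSO-dissolved compounds after a 5 hrs rest. Plates incubate 16 hrs at 37C/5% CO2. CellTiter-Glo luminescence is then recorded after 30 min at room temperature.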

[8] = qHTS assay for small molecule activators of the heat shock response signaling pathway - cell viability counter screen (AID 743209); note: nearly all actives have a fitted effect of over 50% in size; note: potency is the fitted concentration of half-maximal effect
In short: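 Quantitative HTS format, Tox21 10K library. HeLa cells carrying an HSE-driven beta-lactamase reporter were treated 5 h at 37 C, then assessed for viability by CellTiter-Glo luminescence.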

[9] = qHTS assay for small molecule activators of the heat shock response signaling pathway (AID 743210; active = well fitted activation curve with a large enough effect in the signal ratio in the repeat runs, with a control signal flat, not every such curve was filed as active; the % refers to the signal ratio;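 note: HeLa cells with beta-lactamase reporter driven by heat shock elements; series mostly up to about 63 µM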)
In short: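 Quantitative high-throughput format using an engineered HeLa line in which heat shock response elements drive beta-lactamase; after 5 h with compound, cells received a B/G FRET substrate and fluorescence was read.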

[10] = qHTS assay to identify aromatase inhibitors - cell viability counter screen (AID 743084);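 note: cells stimulated with testosterone during compound exposure; nearly all actives have a fitted effect of over 55% in size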

Measured: Potency

COc1ccc(-n2nc(C(F)F)cc2-c2ccc(S(C)=O)cc2)cc1 (stereo not drawn)
inactive: [1] | [2] | [3] | [4] | [5] | [6] | [7] | [8]

CCCCCCCC(=O)Oc1c(Br)cc(C#N)cc1Br
inactive: [2] | [6]

COC1CCC=CO1 (stereo not drawn)
inactive: [1] | [2] | [3] | [5] | [6] | [7] | [8] | [9]

Cc1ccc2c(c1[N+](=O)[O-])C(=O)c1ccccc1C2=O
inactive: [2] | [5] | [8] | [9]
active: [1] 30 µM | [6] 6.73 µM

Nc1ccc(N=Nc2ccc(N)cc2)cc1
inactive: [3] | [7] | [8] | [9]
active: [6] 2.43 µM

O[C@@H](CNC[C@H](O)[C@H]1CCc2cc(F)ccc2O1)[C@@H]1CCc2cc(F)ccc2O1
inactive: [1] | [8] | [9]
active: [2] 26.6 µM | [5] 29.8 µM | [7] 21.1 µM

CCCCCCCC/C=C/C(=O)O
inactive: [5] | [6] | [8]

Cc1cc(CCCOc2c(C)cc(-c3noc(C(F)(F)F)n3)cc2C)on1
inactive: [4] | [5] | [9]

Cc1ccc2nc(N)[nH]c(=O)c2c1Sc1ccncc1
inactive: [10] | [5] | [7] | [8] | [9]

COc1ccc(-c2cc(=S)ss2)cc1
active: [1] 29.8 µM | [6] 13.3 µM
inactive: [4] | [5] | [7] | [8]

CO[C@@H]1[C@@H](OC)[C@H](C)[C@@](O)(CC(=O)O)O[C@H]1[C@H](C)[C@H]1O[C@@]2(CC[C@@](C)([C@H]3CC[C@@](C)([C@@H]4O[C@@H]([C@H]5O[C@](C)(O)[C@H](C)C[C@@H]5C)C[C@@H]4OC4C[C@H](OC)[C@@H](OC)[C@H](C)O4)O3)O2)C[C@H](O)[C@H]1C (stereo partly drawn)
inactive: [3] | [9]
active: [5] 8.41 µM | [8] 11.9 µM

CC/C=C\C/C=C\C/C=C\CCCCCCCC(=O)OCC
inactive: [1] | [2] | [5] | [7] | [8]

COc1cc(NCc2ccc3nc(N)nc(N)c3c2C)cc(OC)c1OC
active: [1] 29.8 µM | [2] 29.8 µM | [7] 0.0376 µM
inactive: [8] | [9]

CNS(=O)(=O)c1cc(C(=O)N2CCC(CCN3C4CCC3CC(n3c(C)nc5ccccc53)C4)(c3cccc(F)c3)CC2)c(Cl)cc1F (stereo not drawn)
inactive: [1] | [8]

CCOC(=O)N1CCC(Nc2ccc(Cl)cc2N)CC1
active: [6] 7.5 µM
inactive: [5] | [7] | [8]

CN(C)CC/C=C1\c2ccccc2Sc2ccc(Cl)cc21
inactive: [1] | [3] | [8] | [9]

O=C(CCS)OCC(COC(=O)CCS)(COC(=O)CCS)COC(=O)CCS
inactive: [1] | [2] | [3]

CCC(=O)OCc1ccc(OC)cc1
inactive: [2] | [5] | [7] | [8]
